In PubChem BioAssay:
Where “and” joins values, the source holds several entries; their conditions need not be identical. Identical values can stand only once. Records with an inconclusive call do not appear. Calls of active or inactive are those of the source. Unless noted, no cut-off is given here; in the data, nearly all actives have AC50 up to about 26 µM.

What was measured:
[1] = growth inhibition of DIPG glioma cells, dose response, cell-based, SU-DIPG-IV, MIPE4.0, CellTiter-Glo, qHTS (AID 1347063; cut-off not given, nearly all actives have AC50 up to about 30 µM;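 note: compound exposure lasted 48 hours before the viability readout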); conditions: SU-DIPG-IV viability, CellTiter-Glo ATP luminescence
[2] = SU-DIPG-VI glioma cell viability, MIPE4.0 library, CellTiter-Glo luminescence, qHTS (AID 1347066; cut-off not given, nearly all actives have AC50 up to about 30 µM;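 note: cells exposed to compound for 48 hours before readout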); conditions: CellTiter-Glo ATP luminescence
[3] = viability rescue of complex I mutant cybrids, primary screen, cell-based, galactose medium, ATP luminescence (AID 1645843;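 active = z-score of at least 1.8 in each of two replicates, scored against plate mean and spread of sample wells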;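 note: positive z means more ATP and so rescue of galactose-driven cybrid death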); conditions: complex I mutant cybrid cells, 72 h, stronger effect = higher value
[4] = target: ATP-dependent translocase ABCB1 (Homo sapiens) (UniProt P08183); test: MDR1 (ABCB1) efflux transporter inhibition, cell-based (AID 377; in the data active = fluorescence slope change above about 50%); conditions: MDR1-expressing cells, fluorescent substrate accumulation slope; stronger effect = higher value; concentration not given here
Sequence of ATP-dependent translocase ABCB1 (Homo sapiens) (P08183 whole entry, looked up): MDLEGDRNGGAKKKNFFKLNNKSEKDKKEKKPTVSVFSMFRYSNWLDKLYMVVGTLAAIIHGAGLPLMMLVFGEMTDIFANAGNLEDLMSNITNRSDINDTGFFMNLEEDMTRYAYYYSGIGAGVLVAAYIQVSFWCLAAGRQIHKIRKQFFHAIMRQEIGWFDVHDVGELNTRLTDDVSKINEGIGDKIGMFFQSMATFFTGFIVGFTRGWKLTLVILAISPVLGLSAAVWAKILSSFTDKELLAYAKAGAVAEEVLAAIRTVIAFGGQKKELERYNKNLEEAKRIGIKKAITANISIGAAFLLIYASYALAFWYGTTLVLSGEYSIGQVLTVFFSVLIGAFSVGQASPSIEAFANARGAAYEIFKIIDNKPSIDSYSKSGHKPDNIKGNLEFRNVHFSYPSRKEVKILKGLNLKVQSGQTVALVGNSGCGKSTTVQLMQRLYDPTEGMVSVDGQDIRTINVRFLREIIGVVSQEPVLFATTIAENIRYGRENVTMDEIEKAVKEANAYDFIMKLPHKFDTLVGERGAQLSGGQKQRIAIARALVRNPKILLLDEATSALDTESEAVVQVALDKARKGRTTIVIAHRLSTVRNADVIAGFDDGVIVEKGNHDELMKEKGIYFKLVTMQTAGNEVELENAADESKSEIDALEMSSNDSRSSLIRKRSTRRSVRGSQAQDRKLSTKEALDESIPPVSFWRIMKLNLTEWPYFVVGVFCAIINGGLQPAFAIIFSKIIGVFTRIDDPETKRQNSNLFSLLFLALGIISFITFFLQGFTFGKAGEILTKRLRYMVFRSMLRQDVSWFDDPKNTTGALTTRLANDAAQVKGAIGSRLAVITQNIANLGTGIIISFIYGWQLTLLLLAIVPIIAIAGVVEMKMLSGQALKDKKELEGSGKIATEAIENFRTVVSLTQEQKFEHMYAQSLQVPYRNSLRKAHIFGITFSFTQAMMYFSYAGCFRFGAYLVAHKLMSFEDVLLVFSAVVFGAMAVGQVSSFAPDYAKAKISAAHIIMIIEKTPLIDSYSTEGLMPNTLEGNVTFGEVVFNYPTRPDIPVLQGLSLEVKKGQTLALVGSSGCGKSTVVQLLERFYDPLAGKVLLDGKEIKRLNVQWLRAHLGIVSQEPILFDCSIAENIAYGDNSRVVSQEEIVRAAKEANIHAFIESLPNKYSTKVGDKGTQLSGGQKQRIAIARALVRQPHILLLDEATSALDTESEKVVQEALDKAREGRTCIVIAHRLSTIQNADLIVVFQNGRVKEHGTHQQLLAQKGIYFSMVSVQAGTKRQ

[5] = JHH-DIPG-1 glioma cell viability, MIPE5.0 library, CellTiter-Glo luminescence, qHTS (AID 1347067); conditions: JHH-DIPG-1 glioma viability, CellTiter-Glo ATP luminescence;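 note: cells exposed to compound for 48 hours before readout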
[6] = SU-DIPG-XXV glioma cell viability, MIPE5.0 library, qHTS (AID 1347068; cut-off not given, nearly all actives have IC50 up to about 30 µM;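 for IC50: cells exposed to compound for 48 hours before viability readout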)
[7] = target: Mitogen-activated protein kinase 7 (Homo sapiens) (UniProt Q13164); test: ERK5 transactivation activators in reporter cells, primary screen, cell-based, HTS (AID 1508626;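 active = luciferase signal above three times the same-plate solvent-only control wells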;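 note: luciferase driven by Gal4-ERK5 fusion binding five Gal4 sites before minimal TATA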); conditions: HeLa Gal4-ERK5 transactivation, 18 h, at 5 µM, stronger effect = higher value
Sequence of Mitogen-activated protein kinase 7 (Homo sapiens) (Q13164 whole entry, looked up, the tested form may be a part): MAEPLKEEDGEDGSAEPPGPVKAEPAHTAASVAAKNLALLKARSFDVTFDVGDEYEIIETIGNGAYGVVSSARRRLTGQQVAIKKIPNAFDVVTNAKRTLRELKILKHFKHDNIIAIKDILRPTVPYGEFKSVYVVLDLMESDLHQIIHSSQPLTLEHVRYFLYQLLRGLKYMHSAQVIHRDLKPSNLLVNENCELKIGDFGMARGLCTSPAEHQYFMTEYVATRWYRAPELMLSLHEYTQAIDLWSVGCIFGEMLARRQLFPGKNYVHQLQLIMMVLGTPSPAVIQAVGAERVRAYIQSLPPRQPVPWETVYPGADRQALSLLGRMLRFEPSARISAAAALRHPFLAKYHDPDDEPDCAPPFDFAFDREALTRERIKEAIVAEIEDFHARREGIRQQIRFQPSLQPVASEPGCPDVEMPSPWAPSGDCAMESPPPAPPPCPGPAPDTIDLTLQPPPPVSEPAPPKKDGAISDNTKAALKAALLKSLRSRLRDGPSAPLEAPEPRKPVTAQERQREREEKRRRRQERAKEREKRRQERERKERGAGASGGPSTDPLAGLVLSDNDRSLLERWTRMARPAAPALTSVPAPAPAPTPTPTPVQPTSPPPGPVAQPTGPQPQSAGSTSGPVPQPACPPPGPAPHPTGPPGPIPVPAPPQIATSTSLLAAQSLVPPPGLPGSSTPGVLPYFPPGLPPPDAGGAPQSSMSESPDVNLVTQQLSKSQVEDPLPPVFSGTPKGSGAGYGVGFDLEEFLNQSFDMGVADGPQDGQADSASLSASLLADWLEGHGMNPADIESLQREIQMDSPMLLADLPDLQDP

[8] = growth inhibition of DIPG glioma cells, dose response, cell-based, JHH-DIPG-1, MIPE4.0, CellTiter-Glo, qHTS (AID 1347062; cut-off not given, nearly all actives have AC50 up to about 27 µM;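 for AC50: cells exposed to compound for two days before readout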); conditions: JHH-DIPG-1 viability, CellTiter-Glo ATP luminescence
[9] = growth inhibition of DIPG glioma cells, dose response, cell-based, SU-DIPG-XIII, MIPE5.0, CellTiter-Glo, qHTS (AID 1347064; cut-off not given, nearly all actives have AC50 up to about 23 µM;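 for AC50: cells exposed to compound for 48 hours before the viability read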); conditions: SU-DIPG-XIII viability, CellTiter-Glo ATP luminescence
[10] = viability loss in pontine glioma line – cell-based, SU-DIPG-XXV, MIPE5.0, CellTiter-Glo, qHTS, dose response (AID 1347065); conditions: CellTiter-Glo ATP luminescence;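 note: cells exposed to compound for 48 hours before ATP readout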
[11] = LFS_MB_1R medulloblastoma cell growth inhibition, synergistic combos for chromothripsis tumors, cisplatin or BGB combos (AID 1671452; in the data active = inhibition above about 80%;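 note: cells exposed for 96 hours before readout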); conditions: LFS_MB_1R medulloblastoma cells, stronger effect = higher value
[12] = CRL2098 osteosarcoma cell growth inhibition, synergistic combos for chromothripsis tumors, BGB or cisplatin IC20 combos (AID 1671454; in the data active = inhibition above about 80%;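 note: cells exposed for 96 h before readout; 0% = vehicle DMSO and 100% = killing by high DMSO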); conditions: CRL2098 osteosarcoma cells, drug combinations, stronger effect = higher value
[13] = HD-MB03 medulloblastoma cell growth inhibition, synergistic combos for chromothripsis tumors, BGB or cisplatin IC20 combos (AID 1671455; in the data active = inhibition above about 83%;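 note: 0% = vehicle DMSO and 100% = high DMSO as cytotoxic control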); conditions: HD-MB03 medulloblastoma cells, stronger effect = higher value
[14] = UWB1.289 ovarian carcinoma cell growth inhibition, synergistic combos for chromothripsis tumors, BGB or cisplatin combos (AID 1671456; in the data active = inhibition above about 80%;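 note: cells exposed to compound for four days; 0% = vehicle DMSO and 100% = killing by high DMSO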); conditions: UWB1.289 ovarian carcinoma cells, stronger effect = higher value
[15] = LFS_MB_2R medulloblastoma cell growth inhibition, synergistic combos for chromothripsis tumors, cisplatin combos (AID 1671457; in the data active = inhibition above about 80%;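 note: cells exposed to compound for four days before readout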); conditions: LFS_MB_2R medulloblastoma cells, stronger effect = higher value
[16] = UWB1.289_BRCA1 ovarian cancer growth, cell-based, BGB or cisplatin combinations (AID 1671459; in the data active = inhibition above about 80%); conditions: UWB1.289 BRCA1 ovarian carcinoma, drug combinations, stronger effect = higher value
[17] = human astrocyte viability loss, single and combined drugs, cytotoxicity control for chromothriptic childhood tumor combination screen, cell-based, BGB or cisplatin IC20 combos (AID 1671460; in the data active = inhibition above about 80%;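 note: cells exposed to compounds for 96 hours before viability readout; 0% = vehicle and 100% = killing control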); conditions: Human astrocytes, drug combinations, stronger effect = higher value
[18] = growth inhibition of BT084 medulloblastoma cells, cell-based, ICGC_MB145, cisplatin and BGB IC40 combos (AID 1671461; in the data active = inhibition above about 80%;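 note: cells exposed to drugs for 96 hours; 0% = vehicle DMSO and 100% = high DMSO full killing control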); conditions: drug combinations, stronger effect = higher value
[19] = growth inhibition of RCMB18 medulloblastoma cells, cell-based, cisplatin and BGB IC40 combos (AID 1671462; in the data active = inhibition above about 80%;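 note: cells exposed to compound for four days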); conditions: stronger effect = higher value
[20] = growth inhibition of CRL1545 osteosarcoma cells, cell-based, cisplatin and BGB IC20 combos (AID 1671464; in the data active = inhibition above about 80%;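 note: cells exposed to compound for 96 hours before readout; 0% = vehicle DMSO and 100% = high DMSO killing control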); conditions: stronger effect = higher value
[21] = measured here: combination with cisplatin, at 0.5 µM
[22] = measured here: combination with cisplatin, at 5 µM

## O=C1Cc2cc(CCN3CCN(c4nsc5ccccc45)CC3)c(Cl)cc2N1
[1]
  AC50: 26.4 µM (active)
[2]
  AC50: 23.5 µM (active)
[3]
  z-score: -0.165 (inactive)

## Clc1ccc(Cn2c(CN3CCCC3)nc3ccccc32)cc1
[4]
  fluorescence slope change: 82.8% (active)
[5]
  outcome: inactive
[6]
  outcome: inactive
[7]
  luciferase signal: 56 AU (inactive)
[3]
  z-score: -1.35 (inactive)

## CCN(C)C(=O)Oc1cccc([C@H](C)N(C)C)c1
[8]
  outcome: inactive
[2]
  outcome: inactive
[3]
  z-score: 0.825 (inactive)

## CC(=O)c1ccc2c(c1)N(CCCN(C)C)c1ccccc1S2
[4]
  fluorescence slope change: 72% (active)
[7]
  luciferase signal: 32 AU (inactive)
[3]
  z-score: -0.995 (inactive)

## O=C(O)CN(CCN(CC(=O)O)CC(=O)O)CCN(CC(=O)O)CC(=O)O
[3]
  z-score: 4.38 (active)

## NC(N)=NC(N)=NCCc1ccccc1
[4]
  fluorescence slope change: 100% (active)
[8]
  outcome: inactive
[1]
  outcome: inactive
[9]
  outcome: inactive
[10]
  outcome: inactive
[2]
  outcome: inactive
[5]
  outcome: inactive
[6]
  outcome: inactive
[7]
  luciferase signal: 40 AU (inactive)
[3]
  z-score: -2.58 (inactive)

## CC(C)(Oc1ccc(C2CC2(Cl)Cl)cc1)C(=O)O (centres undefined)
[8]
  outcome: inactive
[9]
  outcome: inactive
[10]
  outcome: inactive
[2]
  outcome: inactive
[5]
  outcome: inactive
[6]
  outcome: inactive
[3]
  z-score: 0.695 (inactive)

## CC(=O)NCCCS(=O)(=O)O
[9]
  outcome: inactive
[10]
  outcome: inactive
[6]
  outcome: inactive
[7]
  luciferase signal: 52 AU (inactive)

## Nc1cc(C(Cl)=C(Cl)Cl)c(S(N)(=O)=O)cc1S(N)(=O)=O
[8]
  outcome: inactive
[1]
  outcome: inactive
[9]
  outcome: inactive
[10]
  outcome: inactive
[2]
  outcome: inactive
[5]
  outcome: inactive
[6]
  outcome: inactive

## N=C(N=C(N)N)N1CCOCC1
[4]
  fluorescence slope change: 25.2% (inactive)
[1]
  outcome: inactive
[2]
  outcome: inactive
[3]
  z-score: 0.495 (inactive)
[11]; at 0.5 µM
  inhibition: -2.71% (inactive)
[11]; measured here: combination with BGB IC40, at 0.05 µM
  inhibition: 2.02%
[11]; [21]
  inhibition: 8.46%
[11]; [22]
  inhibition: -12.4%
[12]; at 0.5 µM
  inhibition: -24.9% (inactive)
[12]; measured here: combination with BGB at IC20, at 0.5 µM
  inhibition: -15.5%
[12]; measured here: combination with cisplatin at IC20, at 0.5 µM
  inhibition: -34.6%
[13]; at 0.5 µM
  inhibition: -2.36% (inactive)
[13]; measured here: combo with BGB at IC20, at 0.5 µM
  inhibition: 3.57%
[13]; measured here: combo with cisplatin at IC20, at 0.5 µM
  inhibition: -15.2%
[14]; at 0.5 µM
  inhibition: 6.16% (inactive)
[14]; measured here: inhibition with BGB combination, at 0.05 µM
  inhibition: -1.97%
[14]; measured here: inhibition with cisplatin combination, at 0.05 µM
  inhibition: 3.05%
[15]; at 0.5 µM
  inhibition: 6.81% (inactive)
[15]; [21]
  inhibition: 8.19%
[15]; [22]
  inhibition: -31.5%
[16]; BGB combination, concentration series, at 5 µM
  inhibition: 1.52%
[16]; at 0.5 µM
  inhibition: 3.22% (inactive)
[16]; cisplatin combination, concentration series, at 5 µM
  inhibition: 4.22%
[17]; at 0.5 µM
  inhibition: 2.04% (inactive)
[17]; measured here: combo with BGB IC20, at 0.5 µM
  inhibition: 7.42%
[17]; measured here: combo with cisplatin IC20, at 0.5 µM
  inhibition: -4.5%
[18]; at 0.5 µM
  inhibition: 3.57% (inactive)
[18]; cisplatin combination, at 0.5 µM
  inhibition: -9.16%
[18]; cisplatin combination, at 5 µM
  inhibition: 7.43%
[18]; measured here: BGB IC40 combination 0.05 uM, at 0.05 µM
  inhibition: 0.739%
[18]; single agent, at 5 µM
  inhibition: -12.3%
[19]; at 0.5 µM
  inhibition: 5.29% (inactive)
[19]; cisplatin combo, at 5 µM
  inhibition: -26%
[19]; measured here: BGB IC40 combination, at 0.05 µM
  inhibition: -14.8%
[19]; [21]
  inhibition: 25.2%
[19]; single agent, at 5 µM
  inhibition: -13.7%
[20]; at 0.5 µM
  inhibition: 2.6% (inactive)
[20]; measured here: with BGB IC20 combination, at 0.5 µM
  inhibition: -18.7%
[20]; measured here: with cisplatin IC20 combination, at 0.5 µM
  inhibition: 11.3%
[20]; single agent, at 0.05 µM
  inhibition: 0.225%
[20]; single agent, at 5 µM
  inhibition: 8.11%

## CCN(CC)C(=O)c1ccc(O)c(OC)c1
[4]
  fluorescence slope change: 53.1% (active)
[7]
  luciferase signal: 52 AU (inactive)
[3]
  z-score: 0.21 (inactive)

## CN(N=O)C(=O)N[C@@H]1[C@@H](O)[C@H](O)[C@@H](CO)O[C@@H]1O
[9]
  outcome: inactive
[10]
  outcome: inactive
[5]
  outcome: inactive
[6]
  outcome: inactive
[7]
  luciferase signal: 120 AU (inactive)

## O=[N+]([O-])c1ccc(O)c2ncccc12
[9]
  AC50: 3.32 µM (active)
[10]
  AC50: 9.34 µM (active)
[5]
  AC50: 2.95 µM (active)
[6]
  IC50: 23.5 µM (active)

## CC(C)Cn1cnc2c(N)nc3ccccc3c21
[8]
  AC50: 18.7 µM (active)
[1]
  AC50: 20.9 µM (active)
[9]
  outcome: inactive
[2]
  outcome: inactive
[5]
  outcome: inactive
[6]
  outcome: inactive
[3]
  z-score: 0.245 (inactive)

## CC(S)C(=O)NCC(=O)O (centres undefined)
[8]
  outcome: inactive
[2]
  outcome: inactive
[6]
  outcome: inactive

## NCCCNCCSP(=O)(O)O
[7]
  luciferase signal: 52 AU (inactive)
[3]
  z-score: 0.585 (inactive) and 0.25 (inactive)

## Cn1c(=O)c2c(ncn2CC2OCCO2)n(C)c1=O
[9]
  outcome: inactive
[10]
  outcome: inactive
[5]
  outcome: inactive
[6]
  outcome: inactive
[3]
  z-score: 0.585 (inactive)

## COc1cccc2c1C(=O)c1c(O)c3c(c(O)c1C2=O)C[C@@](O)(C(C)=O)C[C@@H]3O[C@H]1C[C@H](N)[C@H](O)[C@H](C)O1
[8]
  AC50: 0.0332 µM (active)
[1]
  AC50: 0.0469 µM (active)
[9]
  AC50: 0.742 µM (active)
[10]
  AC50: 0.742 µM (active)
[5]
  AC50: 0.742 µM (active)
[6]
  IC50: 3.32 µM (active)
[7]
  luciferase signal: 300 AU (active)
[3]
  z-score: -2.16 (inactive)

## COc1cc2c(c(OC)c1OC)-c1ccc(OC)c(=O)cc1[C@@H](NC(C)=O)CC2
[4]
  fluorescence slope change: 7.7% (inactive)
[8]
  AC50: 0.105 µM (active)
[1]
  outcome: inactive
[9]
  AC50: 0.0525 µM (active)
[10]
  AC50: 0.0417 µM (active)
[5]
  AC50: 0.0295 µM (active)
[6]
  IC50: 0.0468 µM (active)
[7]
  luciferase signal: 88 AU (inactive)
[3]
  z-score: -0.69 (inactive)

## Cc1cc(=O)oc2cc(O)ccc12
[8]
  outcome: inactive
[1]
  outcome: inactive
[10]
  outcome: inactive
[2]
  outcome: inactive
[5]
  outcome: inactive

## Cc1nc(Nc2ncc(C(=O)Nc3c(C)cccc3Cl)s2)cc(N2CCN(CCO)CC2)n1
[8]
  AC50: 16.6 µM (active)
[1]
  AC50: 16.6 µM (active)
[9]
  AC50: 14.8 µM (active)
[10]
  AC50: 14.8 µM (active)
[2]
  outcome: inactive
[5]
  AC50: 7.42 µM (active)

## OC(CCN1CCCCC1)(c1ccccc1)C1CC2C=CC1C2 (centres undefined)
[4]
  fluorescence slope change: 23% (inactive)
[8]
  outcome: inactive
[1]
  outcome: inactive
[10]
  outcome: inactive
[2]
  outcome: inactive
[5]
  outcome: inactive
[6]
  outcome: inactive
[7]
  luciferase signal: 60 AU (inactive)
[3]
  z-score: -0.86 (inactive)

## C[C@H]1[C@H](NC(=O)/C(=N/OC(C)(C)C(=O)O)c2csc(N)n2)C(=O)N1S(=O)(=O)O (stereo in doubt)
[8]
  outcome: inactive
[1]
  outcome: inactive
[2]
  outcome: inactive

## COc1ccc2[nH]c(S(=O)Cc3ncc(C)c(OC)c3C)nc2n1 (centres undefined)
[6]
  outcome: inactive
[3]
  z-score: 0.825 (inactive)

## O=C(O)[C@H](O)[C@@H](O)[C@H](O[C@@H]1O[C@H](CO)[C@H](O)[C@H](O)[C@H]1O)[C@H](O)CO
[9]
  outcome: inactive
[10]
  outcome: inactive
[5]
  outcome: inactive
[6]
  outcome: inactive
